What all share (test): NCI-60 one-dose screen, 48 h (100 = growth as untreated, 0 = no growth, -100 = all killed)
Conditions in all cases: 10 µM unless noted

Test [1] deals with NCI/ADR-RES ovarian.
Test [2] deals with T-47D breast.
Test [3] relates to BT-549 breast.
For test [4], the system named is MDA-MB-435 melanoma.
Test [5] concerns SW-620 colon.
Test [6] concerns MCF7 breast.
Test [7] concerns HCT-116 colon.
The subject of test [8] is HCC-2998 colon.
Test [9] relates to KM12 colon.

Compounds without any hit were thinned out: in the full panel of roughly 83,000, 20% have a hit.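 The test compound was applied at a single concentration to cells in 96-well plates for 48 hours, and percent growth was recorded.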 Values without a mark were called inactive. The source made the active and inactive calls. The calls were made as follows: active = growth percent below 10; inactive = the rest.

As for `CN1CCCCC1C(C)(O)c1ccccc1` (stereo not given), the growth was 96.1% in [1]; 92.2% in test [2]; 87.4% in test [3]; 99.2% in test [4]; 110% in test [5]; 85.7% in [6]. The growth in test [7] was 93%; in test [8] it was 115%; in test [9], 106%.

In the case of `O=C(CC1(O)C(=O)Nc2ccc(Br)cc21)c1ccc(C(=O)NCC2CCC3(CC2)OOC2(CCCCC2)OO3)cc1` (stereo not given), the growth in [1] was 64.6%; in test [2], 14.7%; in [3] it was 63.6%; in test [4], 36.1%; in test [5] it was -12.5% (active); in test [6], 32.5%. In addition, the growth in test [7] was 38.9%; in test [8] it was 99.7%; in test [9], 31.6%.

Regarding `CC(=O)OCc1cc[c]([Hg][Cl])o1`, the growth in test [1] is 77.1%; in [2], 17.8%; in test [3], 14.3%; in test [4] it was 29.4%; in [5] it was 25.4%; in [6], 20.2%. In addition, the growth is 35.7% in [7], 76.4% in test [8] and 91.8% in test [9].

For the compound `CC(=O)OCC1O[C@@H]([S-])C(OC(C)=O)[C@H](OC(C)=O)[C@@H]1OC(C)=O.[Au+].c1ccc(CN2[CH-]N(Cc3ccccc3)C(c3ccccc3)=C2c2ccccc2)cc1`, the growth in test [1] is 98.7%; in test [2] it was -37.1% (active); in test [3], -30.2% (active); in test [4], 48.4%; in [5] it was 8.97% (active); in test [6], -3.49% (active). In addition, the growth in test [7] is 18.8%; in [8], -57.4% (active); in test [9], 59.6%.

Turning to `COc1ccc(/C=C\c2cc(OC)c(OC)c(OC)c2)c(NS(=O)(=O)c2ccc(Cl)cc2)c1O`, the growth in [1] is -7.04% (active); in [2] it was 84.7%; in test [3], 58.2%; in [4], -48% (active); in test [5] it was 27%; in test [6] it was 12.7%. Moreover, the growth in [7] was 6.81% (active); in test [8], 12.7%; in test [9] it was 1.25% (active).

With `CC[S][Hg][Cl]`, the growth in test [1] was 106%; in [2], 122%; in [3] it was 111%; in test [4], 98.7%; in [5], 106%; in [6], 93.3%. The growth was 106% in test [7], 111% in [8] and 107% in test [9].

Consider `C=C1C(=O)O[C@H]2[C@H]1CC/C(COC(=O)C(=O)c1cn(Cc3ccccc3)c3ccccc13)=C\CC[C@@]1(C)O[C@@H]21`, for which the growth is -1.18% (active) in [1]; -7.91% (active) in test [2]; -77.4% (active) in test [3]; -76.6% (active) in test [4]; -84.8% (active) in [5]; -68.7% (active) in test [6]. In addition, the growth in test [7] is -81.5% (active); in test [8] it was -85.4% (active); in test [9], -89.7% (active).

For `CN1CC(CNC(=O)OCc2ccccc2)CC2c3cccc4c3c(cn4C)CC21` (stereo not given), the growth is 44.2% in [1]; 31.6% in [2]; 50% in [3]; 3% (active) in test [4]; 35.9% in [5]; -55.3% (active) in test [6]. Moreover, the growth in test [7] was 31.7%; in [8], -66.9% (active); in [9], 38.1%.

With `CCOC(=O)N1CC1`, the growth in test [1] was 98%; in test [2] it was 114%; in [3], 109%; in test [4], 97.1%; in test [5] it was 103%; in test [6], 102%. Also, the growth in [7] is 98.4%; in test [8], 150%; in [9], 107%.

`COC(=O)C1OC(Oc2ccc(N(CCCl)CCCl)cc2)C(OC(C)=O)C(OC(C)=O)C1OC(C)=O` (stereo not given): the growth was 92.9% in test [1]; 77.4% in test [2]; 95.3% in test [3]; 93.2% in test [4]; 75.4% in test [5]; 57.8% in test [6]. The growth in test [7] is 88.6%; in test [8] it was 96%.

As to `CN1C(=O)C(=Cc2cn(CCCCCCn3c4ccccc4c(=O)c4ccccc43)c3ccccc23)C(=O)N(C)C1=O`, the growth in [1] was 90.7%; in test [2] it was 75%; in test [3] it was 91.2%; in test [4], 107%; in test [5], 103%; in test [6], 81.1%. Besides, the growth in test [7] was 85.5%; in test [8] it was 99.4%; in test [9] it was 98.7%.

As for `CC(=O)/C=C/c1ccc2c(c1)OCO2`, the growth in test [1] was 113%; in [2] it was 107%; in test [3], 100%; in [4] it was 85.7%; in [5] it was 106%; in test [6], 101%. Further, the growth was 99.3% in [7], 109% in test [8] and 109% in [9].

Consider `CCCCCCCCCCCCCCCCCCOc1ccccc1COP(=O)(O)OOCC[N+](C)(C)C`, for which the growth in test [1] was 88.5%; in test [2], 16.8%; in test [3], 25.5%; in [4], 7.62% (active); in test [5], 6.94% (active); in test [6] it was 16.2%. Moreover, the figures for the growth in [7], in [8] and in test [9] were 1.15% (active), -8.6% (active) and 0.411% (active), respectively.

`CCCCN1CCCC[C@@H]1C(=O)N[C@H](C(=O)N(C)[C@H](C[C@@H](OC(C)=O)c1nc(C(=O)NC2CCC(C(=O)OC)CC2)cs1)C(C)C)C(C)C` (stereo not given in full): the growth in [1] is 41.2%; in test [2] it was 27.4%; in test [3], 40.1%; in [4], -43.9% (active); in [5], 19.5%; in test [6], 24.6%. In addition, the growth was 14% in [7], 67.6% in test [8] and 24.6% in test [9].
